Assay results from ChEMBL document CHEMBL1961873, “Compounds: GSK PKIS; Assays: Nanosyn kinase panel” (2012).

How the values were obtained:
[1] = target: RAC-alpha serine/threonine-protein kinase (Homo sapiens) (UniProt P31749); conditions: at 0.1 µM
[2] = target: RAC-alpha serine/threonine-protein kinase (Homo sapiens) (UniProt P31749); conditions: at 1 µM
[3] = target: RAC-beta serine/threonine-protein kinase (Homo sapiens) (UniProt P31751); conditions: at 0.1 µM
[4] = target: RAC-gamma serine/threonine-protein kinase (Homo sapiens) (UniProt Q9Y243); conditions: at 0.1 µM
Sequence of RAC-gamma serine/threonine-protein kinase (Homo sapiens) (Q9Y243 whole entry): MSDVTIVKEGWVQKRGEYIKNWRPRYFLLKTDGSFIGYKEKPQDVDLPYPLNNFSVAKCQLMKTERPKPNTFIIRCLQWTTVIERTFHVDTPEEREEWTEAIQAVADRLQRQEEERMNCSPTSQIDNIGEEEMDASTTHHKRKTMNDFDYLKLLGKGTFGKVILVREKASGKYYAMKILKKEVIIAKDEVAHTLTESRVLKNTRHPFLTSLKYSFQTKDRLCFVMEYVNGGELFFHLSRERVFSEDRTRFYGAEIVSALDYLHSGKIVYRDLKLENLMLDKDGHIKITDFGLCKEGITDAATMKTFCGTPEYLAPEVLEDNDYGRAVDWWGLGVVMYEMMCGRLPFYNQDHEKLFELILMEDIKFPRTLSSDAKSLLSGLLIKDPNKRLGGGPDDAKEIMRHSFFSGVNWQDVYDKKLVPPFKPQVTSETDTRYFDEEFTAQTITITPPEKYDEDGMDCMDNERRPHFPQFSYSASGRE

[5] = target: RAC-gamma serine/threonine-protein kinase (Homo sapiens) (UniProt Q9Y243); conditions: at 1 µM
[6] = target: G protein-coupled receptor kinase 6 (Homo sapiens) (UniProt P43250); conditions: at 0.1 µM
Sequence of G protein-coupled receptor kinase 6 (Homo sapiens) (P43250 whole entry, looked up): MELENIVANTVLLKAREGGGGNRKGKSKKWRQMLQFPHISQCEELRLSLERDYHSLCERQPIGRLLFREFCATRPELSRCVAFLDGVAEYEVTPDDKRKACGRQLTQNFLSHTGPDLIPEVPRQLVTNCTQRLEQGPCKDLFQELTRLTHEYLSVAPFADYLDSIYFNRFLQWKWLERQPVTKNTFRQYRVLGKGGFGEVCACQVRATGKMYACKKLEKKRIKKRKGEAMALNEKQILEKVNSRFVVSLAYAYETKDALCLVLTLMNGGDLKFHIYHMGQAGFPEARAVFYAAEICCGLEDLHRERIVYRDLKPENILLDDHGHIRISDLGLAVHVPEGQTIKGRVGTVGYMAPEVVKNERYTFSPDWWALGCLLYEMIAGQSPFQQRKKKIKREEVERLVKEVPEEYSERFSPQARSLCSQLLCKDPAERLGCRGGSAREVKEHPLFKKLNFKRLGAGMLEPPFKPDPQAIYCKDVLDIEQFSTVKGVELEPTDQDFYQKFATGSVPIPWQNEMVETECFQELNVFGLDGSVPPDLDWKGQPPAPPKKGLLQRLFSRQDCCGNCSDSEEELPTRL

[7] = target: G protein-coupled receptor kinase 6 (Homo sapiens) (UniProt P43250); conditions: at 1 µM
[8] = target: T1, Rhodopsin kinase GRK7 (Homo sapiens) (UniProt Q8WTQ7); conditions: at 0.1 µM
T1 sequence (whole entry): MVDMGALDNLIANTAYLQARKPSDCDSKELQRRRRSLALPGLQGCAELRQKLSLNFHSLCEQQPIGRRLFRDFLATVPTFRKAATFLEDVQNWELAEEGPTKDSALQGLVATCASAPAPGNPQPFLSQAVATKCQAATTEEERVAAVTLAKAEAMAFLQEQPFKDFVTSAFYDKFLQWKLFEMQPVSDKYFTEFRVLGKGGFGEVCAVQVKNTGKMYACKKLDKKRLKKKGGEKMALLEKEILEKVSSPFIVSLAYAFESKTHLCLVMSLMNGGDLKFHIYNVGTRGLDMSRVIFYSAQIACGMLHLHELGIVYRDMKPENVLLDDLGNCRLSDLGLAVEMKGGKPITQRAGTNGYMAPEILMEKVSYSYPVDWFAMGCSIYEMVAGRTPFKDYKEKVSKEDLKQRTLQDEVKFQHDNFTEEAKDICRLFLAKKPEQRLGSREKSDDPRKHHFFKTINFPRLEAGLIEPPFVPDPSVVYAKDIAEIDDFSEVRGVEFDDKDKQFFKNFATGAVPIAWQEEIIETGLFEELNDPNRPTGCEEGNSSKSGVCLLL

[9] = target: T1, Rhodopsin kinase GRK7 (Homo sapiens); conditions: at 1 µM
[10] = target: Serine/threonine-protein kinase MRCK alpha (Homo sapiens) (UniProt Q5VT25); conditions: at 0.1 µM
Sequence of Serine/threonine-protein kinase MRCK alpha (Homo sapiens) (Q5VT25 whole entry): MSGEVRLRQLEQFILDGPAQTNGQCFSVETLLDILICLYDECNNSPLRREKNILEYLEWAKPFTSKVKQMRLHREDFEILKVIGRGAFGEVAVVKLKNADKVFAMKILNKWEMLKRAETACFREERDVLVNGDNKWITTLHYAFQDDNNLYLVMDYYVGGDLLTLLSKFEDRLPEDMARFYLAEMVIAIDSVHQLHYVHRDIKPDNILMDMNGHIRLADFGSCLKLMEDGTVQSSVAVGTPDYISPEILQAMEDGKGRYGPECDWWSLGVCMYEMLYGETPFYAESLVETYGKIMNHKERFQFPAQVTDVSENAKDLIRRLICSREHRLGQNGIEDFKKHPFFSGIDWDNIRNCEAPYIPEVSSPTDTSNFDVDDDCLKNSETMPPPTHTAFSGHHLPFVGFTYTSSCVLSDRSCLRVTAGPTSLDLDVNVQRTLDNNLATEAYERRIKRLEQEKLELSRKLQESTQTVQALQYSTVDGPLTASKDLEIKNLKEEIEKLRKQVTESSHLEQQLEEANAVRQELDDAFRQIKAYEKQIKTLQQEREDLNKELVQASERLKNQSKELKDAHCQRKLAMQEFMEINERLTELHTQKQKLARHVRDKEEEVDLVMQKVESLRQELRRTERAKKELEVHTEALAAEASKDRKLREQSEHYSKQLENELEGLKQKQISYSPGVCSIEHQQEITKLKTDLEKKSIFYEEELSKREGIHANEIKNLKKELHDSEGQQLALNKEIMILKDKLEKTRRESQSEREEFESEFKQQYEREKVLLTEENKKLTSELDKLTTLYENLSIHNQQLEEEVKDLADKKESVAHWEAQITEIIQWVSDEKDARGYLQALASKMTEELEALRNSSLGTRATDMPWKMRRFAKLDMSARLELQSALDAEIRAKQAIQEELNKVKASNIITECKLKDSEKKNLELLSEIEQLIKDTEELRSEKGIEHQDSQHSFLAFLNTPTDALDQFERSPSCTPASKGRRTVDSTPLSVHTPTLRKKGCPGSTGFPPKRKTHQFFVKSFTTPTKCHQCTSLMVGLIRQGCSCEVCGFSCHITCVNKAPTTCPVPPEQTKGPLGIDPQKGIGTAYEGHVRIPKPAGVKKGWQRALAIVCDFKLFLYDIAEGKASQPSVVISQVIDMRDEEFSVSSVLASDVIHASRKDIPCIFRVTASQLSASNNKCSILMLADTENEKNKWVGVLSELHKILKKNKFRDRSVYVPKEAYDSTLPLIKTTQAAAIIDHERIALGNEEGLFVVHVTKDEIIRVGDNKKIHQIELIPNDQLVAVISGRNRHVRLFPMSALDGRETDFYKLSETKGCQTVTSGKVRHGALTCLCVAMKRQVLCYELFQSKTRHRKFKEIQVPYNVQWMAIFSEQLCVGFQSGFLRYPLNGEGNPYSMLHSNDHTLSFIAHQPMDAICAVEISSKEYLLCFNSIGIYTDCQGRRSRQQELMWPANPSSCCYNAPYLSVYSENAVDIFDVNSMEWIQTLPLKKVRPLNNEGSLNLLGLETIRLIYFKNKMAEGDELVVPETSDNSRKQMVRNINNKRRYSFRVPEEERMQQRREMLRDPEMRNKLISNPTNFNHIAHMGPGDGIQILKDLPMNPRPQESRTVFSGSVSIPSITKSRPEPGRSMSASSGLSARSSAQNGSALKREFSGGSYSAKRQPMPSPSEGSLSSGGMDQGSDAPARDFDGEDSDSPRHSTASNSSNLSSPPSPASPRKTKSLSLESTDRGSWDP

[11] = target: Serine/threonine-protein kinase MRCK alpha (Homo sapiens) (UniProt Q5VT25); conditions: at 1 µM
[12] = target: Serine/threonine-protein kinase MRCK beta (Homo sapiens) (UniProt Q9Y5S2); conditions: at 0.1 µM
[13] = target: Serine/threonine-protein kinase MRCK beta (Homo sapiens) (UniProt Q9Y5S2); conditions: at 1 µM
[14] = target: Ribosomal protein S6 kinase alpha-5 (Homo sapiens) (UniProt O75582); conditions: at 0.1 µM
Sequence of Ribosomal protein S6 kinase alpha-5 (Homo sapiens) (O75582 whole entry, looked up): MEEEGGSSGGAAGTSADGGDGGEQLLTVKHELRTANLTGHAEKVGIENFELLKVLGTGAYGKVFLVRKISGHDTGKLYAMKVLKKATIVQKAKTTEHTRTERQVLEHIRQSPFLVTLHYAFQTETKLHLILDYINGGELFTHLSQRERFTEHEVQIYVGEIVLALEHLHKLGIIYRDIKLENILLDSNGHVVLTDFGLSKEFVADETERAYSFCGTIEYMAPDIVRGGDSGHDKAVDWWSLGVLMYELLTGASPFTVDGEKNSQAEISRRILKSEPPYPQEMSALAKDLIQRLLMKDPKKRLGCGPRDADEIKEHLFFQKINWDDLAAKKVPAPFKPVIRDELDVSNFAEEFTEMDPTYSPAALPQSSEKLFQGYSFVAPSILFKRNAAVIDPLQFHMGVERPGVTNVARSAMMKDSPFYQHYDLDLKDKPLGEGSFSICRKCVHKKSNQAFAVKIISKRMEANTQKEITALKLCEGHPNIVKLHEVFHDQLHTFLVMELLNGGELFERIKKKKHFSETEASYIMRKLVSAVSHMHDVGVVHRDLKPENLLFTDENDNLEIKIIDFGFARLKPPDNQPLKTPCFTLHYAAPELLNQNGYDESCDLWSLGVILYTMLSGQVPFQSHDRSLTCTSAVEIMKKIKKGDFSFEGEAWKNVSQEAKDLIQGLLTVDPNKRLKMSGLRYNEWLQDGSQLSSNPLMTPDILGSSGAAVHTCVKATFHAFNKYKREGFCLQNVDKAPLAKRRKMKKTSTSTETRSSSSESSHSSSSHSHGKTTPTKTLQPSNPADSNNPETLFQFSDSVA

[15] = target: Ribosomal protein S6 kinase alpha-5 (Homo sapiens) (UniProt O75582); conditions: at 1 µM
[16] = target: Ribosomal protein S6 kinase alpha-4 (Homo sapiens) (UniProt O75676); conditions: at 0.1 µM
[17] = target: Ribosomal protein S6 kinase alpha-4 (Homo sapiens) (UniProt O75676); conditions: at 1 µM
[18] = target: Ribosomal protein S6 kinase beta-1 (Homo sapiens) (UniProt P23443); conditions: at 0.1 µM
Sequence of Ribosomal protein S6 kinase beta-1 (Homo sapiens) (P23443 whole entry, looked up): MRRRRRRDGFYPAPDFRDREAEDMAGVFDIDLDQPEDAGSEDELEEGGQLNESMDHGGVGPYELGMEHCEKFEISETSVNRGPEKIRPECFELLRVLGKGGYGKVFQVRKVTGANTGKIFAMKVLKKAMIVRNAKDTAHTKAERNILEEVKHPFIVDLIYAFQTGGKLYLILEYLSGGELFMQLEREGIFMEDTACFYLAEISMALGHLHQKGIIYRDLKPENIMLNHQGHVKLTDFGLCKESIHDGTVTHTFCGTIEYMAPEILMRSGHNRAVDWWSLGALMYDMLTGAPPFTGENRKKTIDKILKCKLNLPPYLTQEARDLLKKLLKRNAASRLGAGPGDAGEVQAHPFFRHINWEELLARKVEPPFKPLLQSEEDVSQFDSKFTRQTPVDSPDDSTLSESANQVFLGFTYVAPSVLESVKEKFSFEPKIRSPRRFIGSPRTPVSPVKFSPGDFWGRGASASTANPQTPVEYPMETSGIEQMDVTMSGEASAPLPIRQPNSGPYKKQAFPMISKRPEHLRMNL

[19] = target: Ribosomal protein S6 kinase beta-1 (Homo sapiens) (UniProt P23443); conditions: at 1 µM
[20] = target: RAC-beta serine/threonine-protein kinase (Homo sapiens) (UniProt P31751); conditions: at 1 µM

Sequence of RAC-alpha serine/threonine-protein kinase (Homo sapiens) (P31749 whole entry): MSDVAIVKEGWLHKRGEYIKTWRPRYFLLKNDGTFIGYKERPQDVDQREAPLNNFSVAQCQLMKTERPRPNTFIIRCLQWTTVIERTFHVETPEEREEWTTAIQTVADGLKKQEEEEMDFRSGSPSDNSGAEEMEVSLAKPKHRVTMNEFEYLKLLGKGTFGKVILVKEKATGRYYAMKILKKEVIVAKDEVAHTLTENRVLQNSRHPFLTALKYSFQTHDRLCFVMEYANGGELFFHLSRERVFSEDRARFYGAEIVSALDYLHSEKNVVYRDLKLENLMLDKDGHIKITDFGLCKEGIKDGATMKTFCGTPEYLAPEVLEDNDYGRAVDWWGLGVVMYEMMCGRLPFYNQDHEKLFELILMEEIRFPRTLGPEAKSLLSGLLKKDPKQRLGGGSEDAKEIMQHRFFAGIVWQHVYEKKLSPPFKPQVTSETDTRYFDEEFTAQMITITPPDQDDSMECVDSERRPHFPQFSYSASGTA
Sequence of RAC-beta serine/threonine-protein kinase (Homo sapiens) (P31751 whole entry): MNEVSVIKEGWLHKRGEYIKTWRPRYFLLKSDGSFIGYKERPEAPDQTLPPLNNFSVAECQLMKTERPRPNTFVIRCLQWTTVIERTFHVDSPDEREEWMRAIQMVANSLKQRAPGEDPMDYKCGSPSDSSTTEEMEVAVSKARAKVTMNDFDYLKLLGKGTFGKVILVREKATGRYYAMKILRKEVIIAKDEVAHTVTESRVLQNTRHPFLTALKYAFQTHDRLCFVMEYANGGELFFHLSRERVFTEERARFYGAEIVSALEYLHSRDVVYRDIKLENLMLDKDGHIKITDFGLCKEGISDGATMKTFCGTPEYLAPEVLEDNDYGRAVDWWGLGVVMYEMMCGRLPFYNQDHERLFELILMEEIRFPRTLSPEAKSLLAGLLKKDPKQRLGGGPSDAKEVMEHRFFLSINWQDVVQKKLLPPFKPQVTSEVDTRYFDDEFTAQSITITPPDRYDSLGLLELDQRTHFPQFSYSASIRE

Compound | inhibition [1] | inhibition [2] | inhibition [3] | inhibition [4] | inhibition [5] | inhibition [6] | inhibition [7] | inhibition [8] | inhibition [9] | inhibition [10] | inhibition [11] | inhibition [12] | inhibition [13] | inhibition [14] | inhibition [15] | inhibition [16] | inhibition [17] | inhibition [18] | inhibition [19] | inhibition [20]
Fc1ccc(-c2ncn(C3CCNCC3)c2-c2ccnc(Oc3ccccc3)n2)cc1 | -3.52% | -2.95% | -2.98% | -3.09% | 4.46% | -2.07% | 1.13% | 8.55% | -1.71% | -3.2% | -1.87% | -0.1% | -0.81% | -1.31% | -2.46% | 1.09% | 0.21% | 1.34% | 7.24% | –
COc1cc2c(cc1Nc1nc(Nc3ccsc3C(N)=O)c3cc[nH]c3n1)N(C(=O)CN(C)C)CCC2 | -0.27% | -0.06% | 2.64% | 2.81% | 4.75% | 27.5% | 82.8% | 22.1% | 60.3% | -2.47% | -0.12% | -0.68% | -0.44% | 2.59% | -0.04% | 2.53% | -0.18% | 1.15% | 0.53% | 0.91%
NS(=O)(=O)c1ccc(N/C=C2\C(=O)Nc3ccc4ncsc4c32)cc1 | 0.54% | 0.61% | 2.08% | 0.65% | 3.15% | 4.87% | 18.7% | 8.46% | 6.58% | -1.47% | 10.5% | 0.46% | 5.66% | 5.1% | 12.2% | 15.3% | 50.9% | 1.92% | 13.5% | 2.38%
COc1cccc(-n2ncc3c(N/N=C/c4ccncc4)ncnc32)c1 | 0.24% | -0.78% | 1.42% | 3.63% | 0.47% | 1.7% | 1.85% | 5.1% | 5.17% | -0.11% | 3.78% | 0.53% | 0.77% | 3.86% | 4.1% | 2.47% | 4.26% | 2.67% | 7.24% | -0.44%
Nc1nonc1-c1nc2cnccc2n1C1CCCCC1 | 3.37% | 37.4% | 1.24% | 3.35% | 32.3% | -0.4% | 2.07% | -7.5% | 2.63% | 18.6% | 65.9% | 29.6% | 72% | 76.5% | 85.2% | 59.6% | 83% | 72.6% | 91.2% | 22.4%
CCn1c(-c2nonc2N)nc2c(C#CCN)ncc(OCCCN)c21 | -0.6% | 10.9% | -0.31% | 1.83% | 10% | -5.01% | 6.23% | 0.4% | 7.43% | 6.68% | 13.4% | 6.58% | 23.4% | 12.1% | 51.5% | 12.9% | 52% | 7.3% | 44.7% | 12.8%
CCn1c(-c2nonc2N)nc2c(C#CC(C)(C)O)nc(O[C@@H](CN)c3ccccc3)cc21 | 93.7% | 96.4% | – | 93.3% | 95% | 1.13% | 1.51% | 3% | 114% | 29% | 72.8% | 20.8% | 66.2% | 8.67% | 51.3% | 15% | 61.3% | 13.1% | 58.4% | –
Cc1cc(-c2ccco2)cc(C)c1/C=C/c1cncc(-c2nn[nH]n2)c1 | -0.08% | -0.39% | -0.63% | -0.47% | – | -3.85% | – | 11.8% | 49.9% | -2.3% | -3.4% | 0.22% | -0.72% | -0.62% | -1.54% | 0.13% | 1.02% | 0.97% | -0.33% | 0.09%
NC(=O)c1sc(-n2cnc3cc(C(F)(F)F)ccc32)cc1OCc1ccccc1Br | 0.26% | 0.43% | -0.81% | 0.03% | – | 3.71% | 1.08% | 5.6% | 5.78% | -1.08% | -4.81% | 0.07% | 0.13% | 0.28% | -0.19% | 2.32% | 1.32% | 1.25% | -0.49% | 0.47%
NS(=O)(=O)c1ccc(-c2ccc3c(NC(=O)C4CC4)n[nH]c3c2)cc1 | 0.97% | 1% | 1.38% | 0.25% | -0.65% | 0.33% | -2.37% | -0.74% | – | -0.42% | -1.48% | 0.24% | 1.84% | 3.18% | 7.98% | -0.31% | 4.18% | 0.95% | 2.84% | 0.67%
COc1cccc(COc2cc(-n3cnc4ccccc43)sc2C(N)=O)c1 | 2.26% | 0.35% | – | -0.85% | -1.8% | 0.1% | 0.82% | 4.74% | -0.33% | -5.2% | -1.17% | -0.37% | 0.51% | 0.54% | -1.08% | 1.36% | -0.28% | 0.45% | -0.53% | 2.81%
CCn1c(-c2nonc2N)nc2c(C#CC(C)(C)O)ncc(OC[C@@H]3CCCN3)c21 | 68.2% | 91.1% | 79.7% | 67.5% | 90.4% | -2.91% | 0.91% | 6.42% | 14% | -1.54% | 23.5% | 2.11% | 19.5% | 0.57% | 7.89% | 3.2% | 17.5% | 3.87% | 25.4% | –
COc1cc(C=NNc2ncnc3c2cnn3Cc2ccccc2)ccc1O | -2.34% | -2.35% | -3.56% | -2.66% | -1.29% | -3.93% | -0.64% | – | -3.65% | 1.44% | -1.07% | 1.9% | 4.11% | 2.29% | 3% | 1.75% | 4.49% | -1.02% | -0.11% | -1.08%
CCn1c(-c2nonc2N)nc2c(C#CC(C)(C)O)ncc(OCC3CCNCC3)c21 | 60.7% | 88.2% | 74.2% | 57.7% | 86% | 4.53% | 11.1% | 5.08% | 23.3% | 3.52% | 33.2% | 2.36% | 21.1% | 2.98% | 16.2% | 4.39% | 19.2% | 3.1% | 15.4% | 89.3%
